Data as given in PubChem BioAssay (NCATS).
Where “and” joins values, the source holds several entries; their conditions need not be identical. Equal entries are not always repeated. Unmarked numbers belong to inactive results. Results filed as inconclusive are left out. Calls of active or inactive are those of the source. Unless noted, the call rests on the fitted dose curve; in most records, active means well fitted curve in the direction sought with a large enough effect in the repeat runs; inconclusive means weak or mixed curves; inactive means no such curve, though single readings can be large; an effect the other way counts as inactive or inconclusive.

Legend:
[1] = target: Nuclear receptor ROR-gamma (Homo sapiens) (UniProt P51449); assay: qHTS assay for small molecule antagonists of the retinoid-related orphan receptor gamma (ROR-gamma) signaling pathway (AID 651802; active means well fitted curve in the direction sought with a large enough effect; an effect the other way counts as inactive or inconclusive;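 further: CHO cells with doxycycline-induced ROR-gamma expression; luciferase reporter luminescence driven by ROR response element; series mostly up to about 92 µM; on the % scale 0 is the no-effect control and ±100 the full control effect; nearly all actives have a fitted effect of over 60% in size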)
Procedure, shortened: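 Doxycycline-induced reporter activity in engineered CHO cells (TET-inducible ROR, RORE-LUC) was measured by luminescence after 16hr compound exposure at 37C.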

[2] = qHTS assay for small molecule agonists of the antioxidant response element (ARE) signaling pathway measured by Nrf2-dependant transcriptional activity (AID 720636); further: % of control where 0% means no effect
Procedure, shortened: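 Quantitative HTS format in HepG2 cells stably expressing an ARE-luciferase reporter; 16 hr compound treatment at 37 C, luciferase signal detected with ONE-Glo.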

[3] = qHTS assay for small molecule antagonists of the retinoid-related orphan receptor gamma (ROR-gamma) signaling pathway - cell viability counter screen (AID 720652);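 further: CHO reporter cells with doxycycline-induced ROR-gamma expression; series mostly up to about 92 µM; compound exposure lasted 16 hr before ATP read; on the % scale 0 is the no-effect control and ±100 the full control effect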
Procedure, shortened: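 ATP-based viability readout in the ROR-gamma reporter CHO cells after 16 hr compound exposure under doxycycline induction.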

[4] = qHTS assay for small molecule agonists of the antioxidant response element (ARE) signaling pathway measured by Nrf2-dependant transcriptional activity - cell viability counter screen (AID 720653); details: ARE-bla HepG2 viability, CellTiter-Glo ATP luminescence, 16 h; hits give low values; further: on the % scale 0 is the no-effect control and ±100 the full control effect
Procedure, shortened: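 ARE-bla HepG2 cells (2,000/well) rested 5 hrs at 37C/5% CO2, then exposed to compounds in DMSO for 16 hrs. Viability was read in the same wells as intracellular ATP by luminescence, 30 min at room temperature after reagent addition.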

[5] = qHTS for small molecule inhibitors of Yes1 kinase: Counter Assay (AID 686950; active means well fitted curve in the direction sought with a large enough effect; an effect the other way counts as inactive or inconclusive;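 further: no kinase present so only ADP-Glo detection of a fixed ADP amount is tested; luminescence from ADP-Glo reporting ADP in a fixed ATP and ADP mixture; series mostly up to about 77 µM; 0% = DMSO wells with ATP plus ADP and -100% = ATP-only wells without ADP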)
Procedure, shortened: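 Measuring interference with ADP-Glo, the assay ran 60 min at room temperature on an ATP/ADP mix lacking enzyme. Values were normalized to ATP-plus-ADP (maximum) and ATP-only (minimum) DMSO controls.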

[6] = target: Arylsulfatase A (Homo sapiens) (UniProt P15289); assay: qHTS screen for enhancers of Arylsulfatase A (ASA1): LOPAC Validation Assay (AID 720538; active means well fitted curve in the direction sought with a large enough effect; an effect the other way counts as inactive or inconclusive; further: 0% is about no effect)
Procedure, shortened: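 Read-out: fluorescence at Ex=525/Em=598 nm after 1N NaOH final stop. Patient fibroblasts carrying ASA-I179S had 48h compound exposure, then 14h room-temperature pNCS hydrolysis (0.5mM final) in lysis buffer. Signal increase = enhanced activity.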

[7] = qHTS for compounds that reverse cellular toxicity of Amyloid beta (A-beta) peptide in yeast: LOPAC Validation Assay (AID 720559; active means well fitted curve in the direction sought with a large enough effect; an effect the other way counts as inactive or inconclusive;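 further: plate controls were DMSO for no effect and equimolar ferric chloride plus clioquinol rescue for full effect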)
Text: The A-beta peptide is produced by the processing of the amyloid precursor protein (APP) by two proteases, beta and gamma secretases. […] A-beta42 is regarded as the most amyloidogenic form due to its hydrophobicity; however, precisely how A-beta42 induces neurotoxicity is unclear. To understand further this biology and its potential therapeutic implications for human neurodegenerative disease, a quantitative high-throughput screen for compounds that reverse the cellular toxicity of the A-beta peptide was developed.
A yeast based screen was used because it recapitulates the salient feature of protein mis-folding disorder accurately. This cell-based phenotypic screen provides a significant, unbiased advantage by letting the compounds and models inform us which proteins or pathways are most relevant. The ideal chemical candidates would therefore have activity in both our primary yeast and secondary neuronal toxicity assays, as well as in mouse models. […] For this luminescence assay, inhibition of A-beta rescues the toxic effect in the yeast cell, resulting in increase of signals. […]
Two and a half microliter / well of yeast growth medium were dispensed in a 1536 assay plate. […] After 48 hr, the absorbance signal at 600 nm was obtained using the PerkinElmer ViewLux plate reader to assess yeast growth. […]

[8] = qHTS for Activators of Parkin Expression: LOPAC Validation Assay (NLuc Reporter) (AID 720572; active means well fitted curve in the direction sought with a large enough effect; an effect the other way counts as inactive or inconclusive;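 further: 0% = DMSO and 100% = positive control compound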)
Procedure, shortened: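 Cells harboring the Parkin-promoter coincidence reporter were treated for 24 h at seven concentrations. NLuc output was measured sequentially after the FLuc channel and scaled between DMSO and positive control values.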

[9] = qHTS for Activators of Parkin Expression: LOPAC Validation Assay (FLuc Reporter) (AID 720573; active means well fitted curve in the direction sought with a large enough effect; an effect the other way counts as inactive or inconclusive;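 further: 0% = DMSO and 100% = positive control compounds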)
Procedure, shortened: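 FLuc luminescence read-out from a neuronal line expressing a Parkin-promoter-driven coincidence reporter. Cells treated 24 h at 37 C, 5% CO2 with compounds at 7 concentrations; signal increase normalized to DMSO and positive control.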

[10] = target: Tyrosine-protein kinase Yes (Homo sapiens) (UniProt P07947); assay: qHTS for small molecule inhibitors of Yes1 kinase: Primary Screen (AID 686947; active means well fitted curve in the direction sought with a large enough effect; an effect the other way counts as inactive or inconclusive;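 further: plate controls were DMSO with enzyme for no effect and no-enzyme DMSO wells for full effect; nearly all actives have a fitted effect of over 60% in size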)
Text: The Src family of non-receptor protein tyrosine kinases contains nine members, including Yes1, Src, Fyn, Lyn, and […]. These kinases have important roles in a variety of cellular functions, such as cell proliferation, survival, and differentiation. Src, the most well characterized member of this family, has been previously identified as a proto-oncogene. […] In melanoma, it has been shown that Yes1, and not other family members, such as Src, is functionally involved in the malignant phenotype. Additionally, a recent study examining the downregulation of Yes1 by shRNA found significant effects on cell survival/growth for basal-like and Her2-positive breast cancers. […]
Two micoliter of Yes1 enzyme (columns 1-2, 5-48; Millipore, Billerica, MA) are dispensed into Greiner, white solid-bottom 1536-well assay plates; columns 3 and 4 receive buffer without Yes1 as a control for maximum inhibition. […] The production of ADP is then quantified by the ADP-Glo Kit (Promega, Madison, WI). First, 2 uL of the first kit reagent is added, and the reaction is incubated for 45 minutes; then, 4 uL of the second kit reagent are added and the reaction is incubated for 30 minutes at which time the luminescence is read on a Viewlux plate reader (Perkin-Elmer, Waltham, MA). […]

Nuclear receptor ROR-gamma (Homo sapiens), sequence (P51449 whole entry, looked up): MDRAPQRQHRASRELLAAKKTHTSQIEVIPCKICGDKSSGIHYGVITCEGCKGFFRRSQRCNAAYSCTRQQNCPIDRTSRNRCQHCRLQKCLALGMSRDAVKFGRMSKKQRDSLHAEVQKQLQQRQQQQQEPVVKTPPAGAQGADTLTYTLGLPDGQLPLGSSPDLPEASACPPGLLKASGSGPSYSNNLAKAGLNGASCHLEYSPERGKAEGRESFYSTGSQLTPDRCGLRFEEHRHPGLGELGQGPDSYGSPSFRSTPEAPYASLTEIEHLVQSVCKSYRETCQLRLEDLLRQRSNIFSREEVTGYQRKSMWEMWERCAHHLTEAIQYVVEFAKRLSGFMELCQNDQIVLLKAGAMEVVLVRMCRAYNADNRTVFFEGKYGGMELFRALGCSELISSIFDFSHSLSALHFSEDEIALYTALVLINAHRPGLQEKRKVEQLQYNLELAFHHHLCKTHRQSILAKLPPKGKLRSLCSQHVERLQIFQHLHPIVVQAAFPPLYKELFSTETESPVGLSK
Arylsulfatase A (Homo sapiens), sequence (P15289 whole entry, looked up): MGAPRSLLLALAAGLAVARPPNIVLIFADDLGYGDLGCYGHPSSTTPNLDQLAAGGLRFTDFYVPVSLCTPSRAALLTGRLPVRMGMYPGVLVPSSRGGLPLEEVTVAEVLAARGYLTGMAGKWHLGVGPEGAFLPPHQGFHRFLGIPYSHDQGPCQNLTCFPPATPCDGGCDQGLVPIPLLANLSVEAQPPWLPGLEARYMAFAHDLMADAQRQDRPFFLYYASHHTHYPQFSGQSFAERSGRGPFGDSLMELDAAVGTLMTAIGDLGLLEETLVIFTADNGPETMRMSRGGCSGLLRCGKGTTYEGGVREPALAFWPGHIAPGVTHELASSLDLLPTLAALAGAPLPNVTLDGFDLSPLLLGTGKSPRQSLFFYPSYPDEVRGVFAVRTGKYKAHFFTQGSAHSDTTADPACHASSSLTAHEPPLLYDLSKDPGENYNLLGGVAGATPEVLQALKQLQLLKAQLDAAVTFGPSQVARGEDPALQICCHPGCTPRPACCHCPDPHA
Tyrosine-protein kinase Yes (Homo sapiens), sequence (P07947 whole entry, looked up): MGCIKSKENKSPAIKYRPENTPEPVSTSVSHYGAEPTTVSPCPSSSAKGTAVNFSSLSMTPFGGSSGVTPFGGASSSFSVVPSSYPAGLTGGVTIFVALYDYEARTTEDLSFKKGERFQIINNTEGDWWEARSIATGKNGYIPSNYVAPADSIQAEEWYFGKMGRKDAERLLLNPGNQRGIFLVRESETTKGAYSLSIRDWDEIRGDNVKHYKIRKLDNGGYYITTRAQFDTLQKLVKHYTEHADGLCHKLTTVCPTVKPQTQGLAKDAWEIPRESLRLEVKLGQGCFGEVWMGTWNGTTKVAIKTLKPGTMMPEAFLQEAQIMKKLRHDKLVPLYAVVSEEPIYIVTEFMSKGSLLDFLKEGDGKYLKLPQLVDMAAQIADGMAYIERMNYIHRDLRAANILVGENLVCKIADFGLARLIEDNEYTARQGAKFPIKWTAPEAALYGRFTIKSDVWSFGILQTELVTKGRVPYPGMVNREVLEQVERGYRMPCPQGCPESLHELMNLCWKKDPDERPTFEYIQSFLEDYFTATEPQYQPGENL

For CN(C)Cc1ccccc1, the outcome [1] was “inactive”, the outcome [2] was “inactive” and the outcome [3] was “inactive”. For the same compound, the max response [4] was -3.95%.

In the case of COc1cc(O)c2c(c1)/C=C/C[C@H](O)[C@H](O)C(=O)/C=C\C[C@H](C)OC2=O, the outcome [5] is reported as “inactive”.

For O=C(O)CC(O)(CC(=O)O)C(=O)O, the outcome [1] was “inactive”, the outcome [3] was “inactive” and the max response [4] was 1.31% and -9.81% and -4.69%.

For CN[C@H]1CC[C@@H](c2ccc(Cl)c(Cl)c2)c2ccccc21, the outcome [6] was “inactive”, the outcome [7] was “inactive” and the outcome [8] was “inactive”. The outcome [9] was “inactive”.

With COc1cc(F)c(F)c(Nc2ccc(I)cc2F)c1NS(=O)(=O)C1(CC(O)CO)CC1 (centres undefined) the outcome [10] was “inactive” and the outcome [5] was “inactive”.

With COC(C)=O the outcome [1] was “inactive”, the outcome [2] was “inactive” and the outcome [3] was “inactive”. It also gave a max response [4] of 11.2%.

For CCCCCCCCCC(=O)O, the outcome [2] was “inactive”, the outcome [3] was “inactive” and the max response [4] was -4.59% and -4.9%.

In the case of C=Cc1ccccc1, the outcome [1] is reported as “inactive”, the outcome [2] is reported as “inactive” and the outcome [3] is reported as “inactive”. The max response [4] was 5.41% and 3.34%.

For O=S(=O)(c1ccccc1)N(CC(F)(F)F)c1ccc(C(O)(C(F)(F)F)C(F)(F)F)cc1, the outcome [2] was “inactive” and the max response [4] was -21.3%.

With CC(=O)S[C@@H]1CC2=CC(=O)CC[C@]2(C)[C@H]2CC[C@@]3(C)[C@@H](CC[C@@]34CCC(=O)O4)[C@H]12 the outcome [2] was “inactive” and the max response [4] was -12%.

For NCCCC(=O)O, the outcome [7] was “inactive”, the outcome [8] was “inactive” and the outcome [9] was “inactive”.

For CCCCCCCC/C=C\CCCCCCCC(=O)OC[C@@H](O)[C@H]1OC[C@H](O)[C@H]1O, the outcome [2] was “inactive” and the max response [4] was 4.25%.
